In the supplement of paper PMC10849652:
Of roughly 7,900 targets only a part is listed; those with a hit were picked by preference. About 0.6% of all pairs of compound and target were hits.

Legend:
Assay in all cases: log2 fold change, soluble protein after heating vs DMSO (PISA); higher = thermal stabilisation; K562 cells, 10 uM, 30 min; active = over 0.2 and 3.5 SD of the protein, either way, in both replicates (recomputed)
AAGAB = AAGAB (UniProt Q6PD74)
Method in brief: (§1)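 K562 cells at 2×10^6 cells/mL were given 10 μM compound for 30 min. Aliquots then went through 3 min of heating across 48°C-58°C, were pooled, and were extracted in PBS with 0.5% NP-40 at 4°C, and the supernatant after 21,000xg for 90 min was quantified by TMTpro 16plex LC-MS/MS with channel sums equalised. Thermal stability relative to control samples, from duplicates, is given as log2 fold change.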

AAK1 [1] = molecular target: AAK1 (UniProt A0A096LP25)
Method in brief: as §1

AAK1 [2] = molecular target: AAK1 (UniProt Q2M2I8)
Method in brief: as §1

Measured: log2 fold change

AAGAB, sequence (Q6PD74 whole entry, looked up): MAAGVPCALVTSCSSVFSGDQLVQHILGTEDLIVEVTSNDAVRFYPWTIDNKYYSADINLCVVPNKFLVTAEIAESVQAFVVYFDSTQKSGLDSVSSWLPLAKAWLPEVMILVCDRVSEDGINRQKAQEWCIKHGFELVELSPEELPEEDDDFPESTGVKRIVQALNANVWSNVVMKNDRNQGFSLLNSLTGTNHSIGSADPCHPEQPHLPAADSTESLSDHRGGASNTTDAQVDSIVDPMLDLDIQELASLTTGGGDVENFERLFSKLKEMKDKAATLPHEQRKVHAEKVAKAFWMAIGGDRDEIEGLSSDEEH
AAK1 (UniProt Q2M2I8), sequence (Q2M2I8 whole entry, looked up): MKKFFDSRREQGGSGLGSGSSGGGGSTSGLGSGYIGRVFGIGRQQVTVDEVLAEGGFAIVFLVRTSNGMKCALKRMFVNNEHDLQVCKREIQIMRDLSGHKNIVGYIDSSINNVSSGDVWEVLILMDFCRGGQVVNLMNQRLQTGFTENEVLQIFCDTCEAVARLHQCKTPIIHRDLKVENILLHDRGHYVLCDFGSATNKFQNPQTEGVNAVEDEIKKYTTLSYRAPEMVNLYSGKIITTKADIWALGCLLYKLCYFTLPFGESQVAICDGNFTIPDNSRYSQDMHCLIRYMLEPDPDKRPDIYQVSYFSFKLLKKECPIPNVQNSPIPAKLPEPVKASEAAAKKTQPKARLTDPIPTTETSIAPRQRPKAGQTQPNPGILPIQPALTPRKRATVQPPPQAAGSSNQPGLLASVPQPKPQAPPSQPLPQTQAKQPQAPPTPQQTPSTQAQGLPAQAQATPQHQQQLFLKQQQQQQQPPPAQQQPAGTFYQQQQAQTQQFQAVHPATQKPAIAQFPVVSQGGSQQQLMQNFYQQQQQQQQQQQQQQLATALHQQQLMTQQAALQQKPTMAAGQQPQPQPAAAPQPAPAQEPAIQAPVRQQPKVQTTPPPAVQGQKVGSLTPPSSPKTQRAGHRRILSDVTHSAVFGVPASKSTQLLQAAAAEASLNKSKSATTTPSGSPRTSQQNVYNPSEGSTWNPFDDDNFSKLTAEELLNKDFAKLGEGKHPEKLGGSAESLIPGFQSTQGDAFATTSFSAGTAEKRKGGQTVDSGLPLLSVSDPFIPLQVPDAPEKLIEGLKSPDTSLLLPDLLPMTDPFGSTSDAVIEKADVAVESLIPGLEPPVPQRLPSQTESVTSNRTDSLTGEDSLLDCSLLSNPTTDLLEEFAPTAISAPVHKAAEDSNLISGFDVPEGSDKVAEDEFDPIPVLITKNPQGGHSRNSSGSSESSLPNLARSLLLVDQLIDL

Cc1sc2c(c1C)C(c1ccc(Cl)cc1)=N[C@@H](CC(=O)OC(C)(C)C)c1nnc(C)n1-2
inactive: AAGAB -0.03 | AAK1 [1] -0.024 | AAK1 [2] -0.217

O=C(N[C@@H](COc1ccc2[nH]c(=O)[nH]c2c1)c1ccccc1)c1cccn(Cc2ccc(F)c(F)c2)c1=O
inactive: AAGAB -0.025 | AAK1 [1] -0.056 | AAK1 [2] 0.02

Cc1sc2c(c1C)C(c1ccc(Cl)cc1)=N[C@@H](CC(N)=O)c1nnc(C)n1-2
inactive: AAGAB 0.044 | AAK1 [1] -0.041 | AAK1 [2] 0.039

Cc1ccccc1-n1c(Cn2cnc3c(N)ncnc32)nc2cccc(C)c2c1=O
inactive: AAGAB 0.198 | AAK1 [1] -0.046 | AAK1 [2] 0.083

c1ccc([C@@H]2C[C@H]2NC2CCNCC2)cc1
inactive: AAGAB 0.038 | AAK1 [1] 0.072 | AAK1 [2] -0.017
